# Screening results: PubChem BioAssay, National Center for Advancing Translational Sciences (NCATS)
# This is a sample that favours compounds with a hit; in the whole collection about 19% have one here.
# S-ASM inh – inhibitors of human secretory acid sphingomyelinase; P17405; placental ASM, HMU-PC fluorogenic substrate, 60 min; Potency, µM (series often up to 57.5 µM), for the others: at the highest dose activity change, negative = inhibition, usual class: inhibitors; 340,000 compounds, 0.006% hits; AID 504937; further: potency means the concentration at half of the fitted maximal effect
# Target sequence (P17405 47-631 limits assumed): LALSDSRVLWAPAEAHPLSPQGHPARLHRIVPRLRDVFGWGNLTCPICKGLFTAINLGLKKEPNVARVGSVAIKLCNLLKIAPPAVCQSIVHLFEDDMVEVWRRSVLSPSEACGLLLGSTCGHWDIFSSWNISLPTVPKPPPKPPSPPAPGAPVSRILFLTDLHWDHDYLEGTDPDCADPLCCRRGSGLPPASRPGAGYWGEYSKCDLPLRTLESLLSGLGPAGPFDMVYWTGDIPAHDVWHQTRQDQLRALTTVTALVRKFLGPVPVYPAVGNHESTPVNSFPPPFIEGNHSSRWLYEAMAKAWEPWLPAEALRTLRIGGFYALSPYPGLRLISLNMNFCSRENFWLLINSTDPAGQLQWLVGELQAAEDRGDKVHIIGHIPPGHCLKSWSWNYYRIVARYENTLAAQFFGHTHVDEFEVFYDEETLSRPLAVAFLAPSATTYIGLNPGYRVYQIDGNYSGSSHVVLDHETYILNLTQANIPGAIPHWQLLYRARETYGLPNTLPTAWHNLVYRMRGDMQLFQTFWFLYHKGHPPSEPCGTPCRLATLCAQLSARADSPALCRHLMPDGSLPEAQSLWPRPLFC
#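 Human placenta-derived ASM preincubated with compound 10 min at room temperature, then reacted with 9 uM (final) fluorogenic HMU-PC substrate for 60 min at 37 C. Stop solution raises pH to 10; fluorescence read at Ex 386/Em 447 nm.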
# TDP1 cell noCPT – qHTS for Inhibitors of human tyrosyl-DNA phosphodiesterase 1 (TDP1): qHTS in cells in absence of CPT; DT40 Tdp1-/- hTDP1 cells, no CPT, ATP luminescence, 48 h; Potency, µM (top dose mostly 46.2 µM), inactives show at the top dose activity change, negative = growth inhibition, usual class: inhibitors; 420,000 compounds, 15% hits; AID 686978, 2013; further: potency means the concentration at half of the fitted maximal effect; on the % scale 0 is the no-effect control and ±100 the full control effect; nearly all actives have a fitted effect of over 55% in size
#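 DT40 Tdp1-/-;hTDP1 cells, no CPT (DMSO vehicle only), 400 cells/well; compounds pin-transferred; ≥48 hr, 37 °C; CellTiter-Glo 30 min RT dark, luminescence read.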
# HepG2 viability – HepG2 cytotoxicity, counter-screen for TGF-b inhibitors | HepG2 CAGA-GFP viability, ATP luminescence, 18 h | Potency, µM (titrated, usually from 46.1 µM), for the others: at the highest dose activity change, negative = cytotoxicity, actives largely listed as cytotoxic | 410,000 compounds, 0.76% hits; further: potency means the concentration at half of the fitted maximal effect
#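 HepG2 CAGA-GFP cells (1000/well, DMEM with 1% FBS) received compound, then TGF-beta at 500 pg/mL final, and were incubated 18 hours at 37 degrees C. Viability was read by CellTiter-Glo luminescence. Media-only wells were set as complete cell-killing and DMSO as no toxicity.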
# IL1B secr inh – inflammasome signaling inhibition, IL-1 beta readout | THP-1 LPS/ATP IL-1B secretion, AlphaLISA, 16 h; active compounds read low | activity change, % at 57.5 µM | 360,000 compounds, 4.7% hits; in the data active means activity change below about -50%; inconclusive means mostly about -30% to -49%; further: on the % scale 0 is the no-effect control and ±100 the full control effect
#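 Secreted IL-1B measured by AlphaLISA bead assay after 16 h compound exposure of THP-1 cells; compounds (final up to 57.5 uM) added 1 h before LPS (250 ng/mL) and ATP (1.25 mM) stimulation; lower signal means less secretion.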
# TGFb SMAD3 inh – inhibitors of TGF-b signaling. 410,000 compounds, 1.2% hits. HepG2 CAGA-GFP TGF-b/SMAD3 reporter, GFP fluorescence, 18 h; TGF-beta stimulated, 500 pg/mL final. AID 588855. Potency, µM (titrated, usually from 46.1 µM), for the others: at the highest dose activity, negative = inhibition, usual class: inhibitors; further: potency means the concentration at half of the fitted maximal effect; on the % scale 0 is the no-effect control and ±100 the full control effect; nearly all actives have a fitted effect of over 65% in size
#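 Read-out: total well GFP (ex488/em500-530) summed from mean per-cell fluorescence. Cells: HEPG2 CAGA-GFP, 1% FBS DMEM, 18 h at 37 degrees C with 500 pg/mL final TGF-beta. Unstimulated wells served as the full-inhibition control; stimulated DMSO wells = 0%.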
# TDP1 cell CPT – growth inhibition of DT40 Tdp1-/-;hTDP1 cells with camptothecin (screen for TDP1 inhibitors); Potency, µM (top dose mostly 46.2 µM), for inactives: top-dose activity change, negative = growth inhibition, hits mostly inhibitors; 420,000 compounds, 12% hits; AID 686979; chicken DT40 Tdp1-/-;hTDP1 cells + 20 nM CPT, ATP luminescence, 48 h; further: potency means the concentration at half of the fitted maximal effect; on the % scale 0 is the no-effect control and ±100 the full control effect; nearly all actives have a fitted effect of over 55% in size
#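 Cell growth measured by CellTiter-Glo luminescence after a minimum 48 h, 37 C compound exposure with 20 nM CPT in Tdp1-knockout DT40 cells stably expressing hTDP1, seeded 400/well; qHTS titration format.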
# * hit, by the source's call; i = inactive; ? = inconclusive; / = no result given. Unless noted, the call rests on the fitted dose curve; in most records, active means well fitted curve in the direction sought with a large enough effect; inconclusive means small, poorly fitted or top-dose-only effect, or another doubt; inactive means no such curve, though single readings can be large; an effect the other way counts as inactive or inconclusive.
SMILES,S-ASM inh,TDP1 cell noCPT,HepG2 viability,IL1B secr inh,TGFb SMAD3 inh,TDP1 cell CPT
N#CC1=C(N)Oc2c(ccc3ccccc23)C1c1cccs1 (configuration not stated),1%,0.63µM*,-17%,55,?,0.56µM*
Cc1sc(NC(=O)c2ccco2)c(CN2CCN(Cc3ccccc3)CC2)c1C,1%,12µM*,-9%,-80*,11%,12µM*
O=C(COc1ccccc1)Nc1nc2ccccc2[nH]1,10%,16µM*,-7%,-5,-11%,?
O=C(NCC(F)(F)F)c1ccc2sc([C@@H]3O[C@H](CO)[C@H](O)[C@H](O)[C@H]3O)nc2c1,/,-1%,0%,4,-2%,-1%
O=C(c1ccc(C(F)(F)F)cc1)C1CCCN(C(=O)CCc2ccncc2)C1 (configuration not stated),3%,6.5µM*,-31%,-5,?,8.2µM*
Cc1ccccc1Cn1c(SCc2ccc(C(=O)NC(C)c3ccccc3)cc2)nc2ccncc21 (configuration not stated),/,16µM*,-23%,/,?,9.2µM*
CCN(C(=O)CSc1nnc(C)c(=O)[nH]1)c1cccc2ccccc12,3%,26%,8%,21,5%,9%
CC(=O)c1ccc(N2CCN(C(=S)NCCCN(C)C)CC2)cc1,3%,0%,1%,-22,0%,-20%
CC1Cc2ccccc2N1C(=O)c1ccc2nccnc2c1 (configuration not stated),0%,-2%,4%,7,-1%,-12%
CSCCC(NC(=O)COc1ccccc1)C(=O)N(C)CC(=O)Nc1c(C)cccc1C (configuration not stated),2%,-14%,-13%,-4,-17%,-5%
COCCNC(=O)[C@@]1(C)C=C[C@@H](Cc2ccccc2)N1C(=O)c1ccccc1,14%,?,2%,-7,3%,?
O=C1Nc2ccccc2CN2C(=O)c3cc(Cl)ccc3NC(=O)C12 (configuration not stated),/,6%,-6%,0,-14%,-19%
CC(C)Cn1cc(NC(=O)NCc2cccc(Cl)c2)c2ccccc2c1=O,/,?,-81%,/,-3%,26µM*
Cc1cc(O)ccc1NC(=S)NC(=O)c1cncc(Br)c1,-4%,16µM*,-14%,15,?,15µM*
CC(=O)Nc1c(C)cc(OCC(=O)O)cc1C,2%,1%,-11%,0,-6%,24%
Cc1ccc2c(CN3CCN(C(=O)c4ccc(Br)cc4)CC3)cc(=O)oc2c1,/,?,-26%,/,?,21µM*
CC1(C)CC(=O)C(C=Nc2ccc(O)c(N=CC3=C(O)CC(C)(C)CC3=O)c2)=C(O)C1,-4%,?,0%,7,4%,16µM*
COCCNC(=O)CN(Cc1ccc2c(c1)OCO2)C(=O)CCC(=O)Nc1nccs1,3%,18µM*,15%,30,1%,18µM*
c1ccc2c(c1)nnn2CNc1nccs1,7%,-33%,-11%,10,3%,9.2µM*
Cc1cccc(C)c1NC(=O)NCc1ccco1,1%,-7%,-1%,2,6%,-8%
Cc1cccc(N(C)c2nc3ccccc3c3nnc(C)n23)c1,/,29µM*,-31%,/,?,?
COc1ccc2cc(C(=O)NCc3ccccc3)c(=Nc3ccc(C(=O)O)cc3)oc2c1,0%,13µM*,10%,9,-4%,?
COc1ccc2oc(C(=O)N3CCN(S(=O)(=O)c4cccc([N+](=O)[O-])c4)CC3)c(C)c2c1,-6%,15µM*,4%,-3,1%,16µM*
C#Cc1ccc(CN2CCC(C(=O)Nc3ccc(Oc4ccccc4)nc3)CC2)cc1,5%,?,-29%,?,?,15µM*
COc1ccc2nc(SCC(=O)N3CCCCC3)c(C#N)cc2c1,73%,?,18%,15,11%,-6%
SMILES,S-ASM inh,TDP1 cell noCPT,HepG2 viability,IL1B secr inh,TGFb SMAD3 inh,TDP1 cell CPT
COc1cc(CNCc2ccccn2)ccc1OCc1ccc(Cl)cc1Cl,-5%,?,-70%,-53*,?,?
Cc1[nH]c2ccccc2c1/C=N/Nc1nc(Nc2ccccc2)nc(N2CCOCC2)n1,?,6.5µM*,-32%,-80*,-4%,8.2µM*
COc1ccccc1-c1noc2c1C(=O)N(Cc1cn(-c3ccc(Cl)cc3)nn1)CC2,/,23µM*,-21%,0,-46%,?
CN(C)C(CNC(=O)CSc1nc2sc3c(c2c(=O)n1C)CCCC3)c1ccccc1 (configuration not stated),-3%,21µM*,-34%,-1,-16%,23µM*
CCCCNC(=O)C1c2ccccc2OCC(=O)N1C1CC1 (configuration not stated),/,-9%,/,30,/,-7%
Fc1cccc(CNc2ncnc3ccc(-c4ccc5c(c4)OCO5)cc23)c1,-6%,/,-25%,/,?,/
CN(C)CCNC(=O)c1ccc2c(c1)N(Cc1ccccc1)C(=O)c1ccccc1S2(=O)=O,/,-7%,-17%,/,/,-7%
COc1ccc(C)cc1-n1c(SCC(=O)Nc2cc(C)on2)nc2ccccc2c1=O,-2%,13µM*,-40%,10,-15%,10µM*
COc1ccc(Br)cc1C(=O)Nc1ccc(C(=O)NCC(C)C)cc1,-3%,?,7%,?,-1%,-13%
O=C1[C@H](Cc2ccccc2)NCCCC[C@@H](c2ccc(Cl)cc2)N1Cc1ccccc1,-18%,13µM*,-68%,-53*,?,18µM*
COCC(=O)OC/C(O)=C(\C#N)c1nc2ccccc2[nH]1,7%,2.6µM*,-15%,-104*,-7%,2.9µM*
CCOC(=O)c1cc2c(=O)n3ccccc3nc2n(CC2CCCO2)c1=NC(=O)c1cccc(C(F)(F)F)c1 (configuration not stated),/,-24%,-17%,/,4%,-26%
CC(=O)Nc1ccc(S(=O)(=O)Nc2ccc3c(c2)CCC3)cc1,-2%,13µM*,-10%,-3,-20%,-75%
CC(=O)Nc1ccc(OCC(O)Cn2c(C)nc3ccccc32)cc1 (configuration not stated),-1%,?,-3%,13,0%,?
CC1(C)CN=c2s/c(=C\c3ccc(Cl)cc3)c(=O)n2C1,-2%,18µM*,-48%,-86*,?,12µM*
